According to PubChem BioAssay AID485317 (Broad Institute, 2010):
Hit rate of the full screen: of about 290,000 compounds, about 11,000 (3.8%) were called active. Many of the other results were omitted from the sample, so actives are more common in it than they were. Unmarked numbers belong to inactive results.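 Rule for the calls: active = mean replicate inhibition above about 79%, with every replicate also reaching it (limit read from the data); inconclusive = only one of the two criteria met; inactive = mean below limit and not every replicate reaching it.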

Molecular target: FAD-linked sulfhydryl oxidase ALR (Homo sapiens) (UniProt P55789)
Sequence (P55789 whole entry, looked up): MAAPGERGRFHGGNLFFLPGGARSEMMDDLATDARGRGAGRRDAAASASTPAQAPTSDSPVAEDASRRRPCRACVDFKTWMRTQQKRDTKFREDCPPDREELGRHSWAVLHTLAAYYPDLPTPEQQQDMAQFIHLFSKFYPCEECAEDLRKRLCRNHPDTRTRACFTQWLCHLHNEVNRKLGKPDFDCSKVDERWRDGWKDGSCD
Assay: ALR-catalysed DTT oxidation blockers – biochemical, H2O2 detection, HRP-luminol luminescence, single point, primary screen (AID 485317)
Conditions: purified ALR, stronger effect = higher value, concentration not given here

Row | SMILES | inhibition
1 | Cc1ccc(S(=O)(=O)N2CCN(C(=O)COC(=O)CNC(=O)c3ccc(C(C)(C)C)cc3)CC2)c(C)c1 | -8.74%
2 | CCOC(=O)N1CCN(C(=S)Nc2ccc(C)cc2C)CC1 | -22.4%
3 | O=C(CSc1nc2ccccc2c(=O)n1Cc1ccc(F)cc1)NCC1CCCO1 (stereo not given) | -7.08%
4 | O=C(CSc1ccccn1)N1CCN(S(=O)(=O)c2ccc(Cl)cc2)CC1 | -0.731%
5 | Cc1ccc(NC(=O)CSc2sc3c(O)cc(=O)[nH]c3c2C#N)cc1C | 98.4% (active)
6 | O=C(Nc1cccc(S(=O)(=O)NC2=NCCC2)c1)c1ccc(F)cc1F | -7.53%
7 | CCc1nnc(NS(=O)(=O)c2ccc(NS(=O)(=O)c3ccccc3)cc2)s1 | 35.6%
8 | Cc1cc(O)ccc1-c1cnc2ccccc2n1 | 58%
9 | CCCCCCc1ccc(O)cc1O | 84.4% (active)
10 | Cc1cc(-c2n[nH]c(=S)n2-c2ccc(C)c(C)c2)no1 | 96% (active)
11 | C[C@]12CC[C@H](O)CC1=CCC1C2CC[C@@]2(C)C1CC[C@@H]2NC(=O)CCC(=O)O (stereo not given in full) | -3.02%
12 | CC(=O)C1=C(O)C(=O)N(c2ccc(Br)cc2)C1c1ccc([N+](=O)[O-])cc1 (stereo not given) | 96.7% (active)
13 | Cc1cc(C(=O)Nc2nnc(C3CC3)s2)c(C)s1 | -0.2%
14 | CCOC(=O)c1sc(NC(=O)CSc2n[nH]c(CC)n2)nc1C | -1.87%
15 | CC1CCCN(C(=O)CN2C(=O)c3ccccc3S2(=O)=O)C1 (stereo not given) | -1.06%
16 | Cc1sc2nc(CSCC(=O)Nc3c(Cl)cccc3Cl)[nH]c(=O)c2c1C | 36.7%
17 | COc1ccccc1-n1c(SCC(=O)Nc2cccc(C(=O)O)c2)nnc1-c1ccccc1O | 3.17%
18 | O=C(N/N=C/c1c[nH]c2ccccc12)c1ccccc1O | 41.8%
19 | O=C(COC(=O)/C=C/c1nc2ccccc2s1)Nc1ccccc1Oc1ccccc1 | 28.6%
20 | O=C(Cn1nc(Cc2cccnc2)c2ccccc2c1=O)NCC1COc2ccccc2O1 (stereo not given) | -6%
21 | CC(C)(C)Oc1ccccc1Nc1nc(NCCO)nc(N2CCCC2)n1 | 6.57%
22 | COC(=O)c1sc(-c2ccc(C(C)(C)C)cc2)cc1NC(=O)/C=C/C(=O)O | 98.3% (active)
23 | COc1cc(OC)cc(C(=O)NNC(=O)CNC(=O)c2ccc(Br)o2)c1 | 7.85%
24 | O=C1CCCC(O)=C1N=Nc1ccc(S(=O)(=O)N2CCOCC2)cc1 | -10.4%

Row | SMILES | inhibition
25 | Cc1ccc(C(=O)OCC(=O)N2CCCCCC2)cc1S(=O)(=O)N1CCOCC1 | -22.6%
26 | Cn1cccc1C(=O)OCC(=O)NCCc1ccccc1 | 5.56%
27 | CCOc1ccc(NS(=O)(=O)c2ccc(Cl)c(C(=O)N(C)Cc3cccnc3)c2)cc1 | -9.87%
28 | COc1ccc(CNC(=O)CSc2n[nH]c(N)n2)cc1OC | 4.3%
29 | CC(C)(C)n1nc(Cc2cccc3ccccc23)c(C#N)c1N | -16.1%
30 | Cc1cccc(NC(=O)c2ccc(S(=O)(=O)N(C)c3ccccc3)cc2)n1 | -13.4%
31 | O=C(/C=C/c1ccc(F)cc1)NCCNC(=O)/C=C/c1ccc(F)cc1 | -1.46%
32 | CC(NC(=O)COC(=O)Cn1cc(C(F)(F)F)ccc1=O)c1ccccc1 (stereo not given) | -3.5%
33 | COc1ccc(S(=O)(=O)Nc2ccc(O)c(Sc3nc4ccccc4s3)c2)cc1 | 17.5%
34 | CCN(CC(=O)NCc1ccc(F)cc1)S(=O)(=O)c1ccc(Cl)s1 | -4.96%
35 | COc1ccc(NC(=O)COC(=O)c2n[nH]c3ccccc23)c(OC)c1 | -2.04%
36 | COc1ccc(CCNC(=S)N2CCN(S(=O)(=O)c3ccc(Cl)cc3)CC2)cc1 | -0.053%
37 | CCOc1ncccc1C(=O)OCc1cn2cc(Cl)ccc2n1 | -2.41%
38 | O=S(=O)(ON(c1ccccc1)S(=O)(=O)c1ccccc1)c1ccccc1 | -14.1%
39 | Cc1ccc(C)c(-c2nnc(NC(=O)CS(=O)(=O)c3ccccc3)o2)c1 | 1.8%
40 | CN(C)N=Nc1ccc2nc[nH]c2c1 | 92.1% (active)
41 | CCOc1cc(/C=C2\SC(N3CCCC(C)C3)=NC2=O)ccc1O (stereo not given) | 98% (active)
42 | CCCNC(=O)c1onc(CSc2ccc(F)cc2)c1C(=O)NC(C)C | 3.87%
43 | COCCNC(=S)N(Cc1cccnc1)Cc1ccc(OC)c(OC)c1 | -1.92%
44 | CN(C)c1ccc(CNC(=O)CN2C(=O)COc3ccc(S(=O)(=O)N4CCCC4)cc32)cc1 | 98.6% (active)
45 | Cc1ccc(NC(=O)CCNC(=O)c2ccc([N+](=O)[O-])cc2)cc1S(=O)(=O)N1CCOCC1 | -6.28%
46 | CC(C)CCNc1nc(N2CCCC2)c2c(c1C#N)CCN(C)C2 | 89.2% (active)
47 | COc1ccc(C(=O)OCC(=O)c2cc(C)n(CC3CCCO3)c2C)cc1[N+](=O)[O-] (stereo not given) | -3.78%
48 | O=C(c1ccc(F)c(S(=O)(=O)N2CCOCC2)c1)N(CCc1ccccc1)Cc1ccccc1 | -7.64%

Row | SMILES | inhibition
49 | Cn1c(N)c(C(=O)COC(=O)/C=C/c2cccc(C(F)(F)F)c2)c(=O)n(C)c1=O | -1.31%
50 | CCOc1ccc(Br)cc1CSC(=N)N | 98.3% (active)
51 | O=C(N/N=C\c1ccc(Br)cc1)c1ccc(Cn2cccn2)o1 | 0.182%
52 | Cc1ccsc1/C=C1\SC(N2CCOCC2)=NC1=O | -15.8%
53 | C=C1c2cc(CC)ccc2NC(=O)N1c1ccc(C)cc1 | 96.2% (active)
54 | O=C(O)c1ccccc1CSc1nc2ccccc2s1 | 98.5% (active)
55 | COc1ccc(C(=O)NCC2CCCCC2)cc1S(=O)(=O)N1CCCC1 | -2.78%
56 | Cc1ccc(C)c(NC(=O)COC(=O)c2nn(C)c(=O)c3ccccc23)c1 | -9.61%
57 | COc1ccccc1C(=O)NCCC(=O)N(C)Cc1cccnc1 | -1.19%
58 | COc1ccc(S(=O)(=O)N2CCN(C(C)C(=O)Nc3ccc(C(C)C)cc3)CC2)cc1 (stereo not given) | -3.15%
59 | O=C(COC(=O)C1CCCO1)Nc1nc(-c2ccc(F)cc2)cs1 (stereo not given) | -4.39%
60 | COc1ccc(CNC(=O)/C(C#N)=C/c2cccc(OC)c2OC)cc1 | 12.6%
61 | COc1ccc(/C=N/Nc2cc(N3CCOCC3)nc(C)n2)c(OC)c1 | 32.1%
62 | CCS(=O)(=O)N1Cc2ccccc2CC1C(=O)Nc1nc2ccc(F)cc2s1 (stereo not given) | 97.9% (active)
63 | CC1CC1C(=O)OCC(=O)Nc1cccc(F)c1 (stereo not given) | -3.36%
64 | COc1ccccc1-c1nn(Cc2ccccc2)cc1C(=O)N1CCN(c2ncccn2)CC1 | 1.87%
65 | C=CCn1c(SCC(=O)CC(=O)OCC)nc2cc(C(=O)N3CCC(C(N)=O)CC3)ccc2c1=O | 26.8%
66 | O=C(NC1CCCCC1)c1ccc(CNc2c(N3CCOCC3)c(=O)c2=O)cc1 | 96.3% (active)
67 | O=C(c1ccncc1)N1CCN(S(=O)(=O)c2cc(C(F)(F)F)cc(C(F)(F)F)c2)CC1 | -17.2%
68 | O=C(NCCCN1CCCC1=O)c1ccc(S(=O)(=O)Nc2ccccc2)cc1 | -9.87%
69 | Cc1ccc(C(=O)Oc2coc(CSc3nnc(NC(=O)c4cccs4)s3)cc2=O)cc1C | 0.72%
70 | CSc1ncc(Cl)c(C(=O)Nc2cc(C)ccc2C)n1 | -2.22%
71 | COc1ccc(CCNC(=O)COC(=O)c2cnc(Cl)c(Cl)c2)cc1 | -2.44%
72 | CC(C)NC(=O)c1ccc(Cl)cc1Cl | -6.81%

Row | SMILES | inhibition
73 | CCOc1ccccc1NC(=O)CCc1nnc2ccc(NCc3ccco3)nn12 | 1.12%
74 | COc1ccc(N2CCN(C(=O)COC(=O)c3cccc(S(=O)(=O)Nc4ccccc4OC)c3)CC2)cc1 | 1.72%
75 | O=[N+]([O-])c1cccc(S(=O)(=O)NCc2ccccn2)c1 | -12.1%
76 | COc1ccc(N2C(=O)CC(Sc3n[nH]c(-c4ccc(C)cc4)n3)C2=O)cc1 (stereo not given) | 98.9% (active)
77 | O=C(NNc1ncnc2c1cnn2-c1ccccc1)c1ccco1 | -5.39%
78 | O=C(CN1CCOCC1)Nc1cc(Cl)ccc1Cl | -11.6%
79 | O=C(OCC(=O)N1CCN(c2ccccc2)CC1)c1ccc([N+](=O)[O-])s1 | -44.6%
80 | N#Cc1nc(-c2cccc3ccccc23)oc1N | 0.469%
81 | C=CCC[C@H](Cc1ccc(F)cc1)C(=O)OC[C@H](C)NC(=O)[C@H](CC=C)CC(=O)N(CCO)Cc1ccccc1 | 2.24%
82 | COc1cccc(NC(=O)COC(=O)c2ccc3ccccc3n2)c1 | -1.64%
83 | O=C(NCC1CCCO1)c1cc(-c2ccccc2)nc2ccccc12 (stereo not given) | -3.93%
84 | CCOC(=O)CSC1=C(C#N)C(c2ccco2)C(C(=O)OCc2ccccc2)=C(C)N1 (stereo not given) | -2.61%
85 | Cc1ccc(NC(=O)NC2CCCCC2)cc1S(=O)(=O)N1CCOCC1 | 74.4%
86 | O=C(NNC(=O)c1ccc(Cl)nc1)c1ccc(Br)cc1 | -1.29%
87 | Cc1noc(C)c1COc1ccccc1C(=O)N(C)CC(=O)Nc1cccc(F)c1 | -3.03%
88 | CCn1c(SCC(=O)Nc2nccs2)nnc1-c1ccco1 | -4.02%
89 | Cc1ccc(-c2csc(NC(=O)C3=COCCO3)n2)cc1C | 83.7% (active)
90 | Cn1c(CC(=O)Nc2ccccc2)nnc1SCC(=O)c1ccccc1 | -3.26%
91 | COc1ccc(NC(=O)CSCc2ccc([N+](=O)[O-])cc2)cc1OC | -0.226%
92 | Cc1cccc(N2CC(C(=O)Nc3ccccc3N3CCCC3)CC2=O)c1C (stereo not given) | 98.4% (active)
93 | COc1ccccc1C(=O)Nc1nc2nc(-c3ccccc3)cc(=O)n2[nH]1 | 97.8% (active)
94 | CSc1ncccc1C(=O)NCC(c1ccco1)N1CCCCC1 (stereo not given) | -3.83%
95 | CCOC(=O)CSc1nc2ccc(C)cc2[nH]1 | -3.78%
